AmpC inh no detg: inhibitors of E. coli AmpC beta-lactamase without detergent. P00811. AmpC nitrocefin hydrolysis, absorbance 480 nm, 0.0001% Triton. Potency, µM (highest dose often 57.1 µM), actives largely listed as inhibitors. 330,000 compounds, 0.52% hits; also: nearly all actives have a fitted effect of over 20% in size
Target sequence (P00811 whole entry, looked up): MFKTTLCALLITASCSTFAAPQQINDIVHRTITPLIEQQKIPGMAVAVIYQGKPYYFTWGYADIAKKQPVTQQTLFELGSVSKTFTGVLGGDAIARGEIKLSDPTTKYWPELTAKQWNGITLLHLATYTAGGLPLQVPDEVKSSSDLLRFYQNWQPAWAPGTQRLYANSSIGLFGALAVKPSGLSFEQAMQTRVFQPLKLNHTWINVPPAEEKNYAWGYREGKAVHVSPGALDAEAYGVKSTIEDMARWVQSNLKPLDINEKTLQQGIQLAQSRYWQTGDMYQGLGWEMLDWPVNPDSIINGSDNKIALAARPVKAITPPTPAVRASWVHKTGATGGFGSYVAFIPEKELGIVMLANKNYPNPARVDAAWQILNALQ
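20 mM phosphate pH 7.0 + 0.01% (detergent screen) or 0.0001% Triton X-100; 5.3 nM AmpC reagent; cpd preinc 15 min RT; nitrocefin (800 uM stock) to start; A480 q20 s × 4 min; Activity was normalised to no-enzyme and no-compound control wells.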
Pf growth 96h: P. falciparum growth inhibition at 96 hours. P. falciparum luciferase reporter growth, 96 h. 320,000 compounds, 6.9% hits. AID 504834. Potency, µM (titrated, usually from 28.7 µM), usual class: inhibitors
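Infected RBCs, 2% Hct / 0.05% parasitemia final; luciferase-reporter P. falciparum; cpd 96 h, 37 C, 5% CO2; luciferase detection reagent; luminescence.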
SARS PLpro yeast-1: SARS-CoV PLP inhibition in yeast; 330,000 compounds, 0.19% hits; S. cerevisiae expressing SARS-CoV PLpro, growth rescue; Potency, µM (top dose mostly 32.9 µM), usual class: activators; calls by dose curve; also: nearly all actives have a fitted effect of over 55% in size
Pf growth 48h: inhibits P. falciparum growth in the first generation, 48 h; Potency, µM (highest dose often 28.7 µM), usual class: inhibitors; 310,000 compounds, 5.9% hits; P. falciparum luciferase growth in erythrocytes, 48 h; AID 504832
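In quantitative HTS format, infected erythrocytes bearing luciferase-reporter parasites were treated for a single generation at 37 C. Luminescence after adding detection reagent served as the growth measure.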
Sm TGR inh: S. mansoni TGR enzyme inhibition | Q962Y6 | 360,000 compounds, 3% hits | purified TGR, DTNB reduction, TNB absorbance 405 nm | Potency, µM (top dose mostly 114 µM), hits mostly inhibitors; also: nearly all actives have a fitted effect of over 60% in size
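Kinetic colorimetric format: TGR-catalysed, NADPH-driven DTNB reduction monitored via TNB absorbance. Enzyme dispensed at 20 nM; compound exposure 15 min at room temperature before reaction start.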
AmpC detergent: AmpC beta-lactamase inhibition with detergent present; P00811; AmpC hydrolysis of nitrocefin, absorbance 480 nm, 0.01% Triton; Potency, µM (highest dose often 114 µM), hits mostly inhibitors; 370,000 compounds, 0.041% hits; also: nearly all actives have a fitted effect of over 25% in size
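20 mM phosphate pH 7.0 + 0.01% (detergent screen) or 0.0001% Triton X-100; 5.3 nM AmpC reagent; cpd preinc 15 min RT; nitrocefin (800 uM stock) to start; A480 q20 s × 4 min; Activity was normalised to no-enzyme and no-compound control wells.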
SARS PLpro yeast-2: Validates SARS-CoV PLpro inhibitor hits in yeast | shares compounds with SARS PLpro yeast-1 | yeast expressing SARS-CoV PLpro, growth phenotype rescue | calls only | 1,000 compounds, 19% hits; call rule not given here
Large screens that a line does not name were inactive (follow-up assays come after a bar, where shown). Hits are enriched below; roughly 12% of the tested compounds scored in any of these assays. Unless noted, calls follow the shape of the dose curve; as a rule, active = well fitted curve in the direction sought with a large enough effect; inconclusive = small, poorly fitted or top-dose-only effect, or another doubt; inactive = no such curve, though single readings can be large; an effect the other way counts as inactive or inconclusive.

Brc1ccc(C2N3CCCN23)cc1 (centres undefined)	SARS PLpro yeast-1 17.8µM | SARS PLpro yeast-2 inconclusive
O=S1(=O)N=C(N/N=C/c2ccccn2)c2ccccc21	Pf growth 96h inconclusive, SARS PLpro yeast-1 22µM, Pf growth 48h inconclusive, AmpC detergent inconclusive | SARS PLpro yeast-2 active
CCc1ccc(NCc2cc3cc4c(cc3n(CC(=O)Nc3ccccc3C)c2=O)OCCO4)cc1	none (no result: AmpC inh no detg, Pf growth 96h, SARS PLpro yeast-1, Pf growth 48h)
Cn1c2ccsc2c2cnn(Cc3ccc(F)cc3)c(=O)c21	Pf growth 48h inconclusive, AmpC detergent inconclusive
CC(C)(CNC(=O)c1sc2cc(F)ccc2c1Cl)N1CCOCC1	Pf growth 96h inconclusive, SARS PLpro yeast-1 inconclusive, AmpC detergent inconclusive | SARS PLpro yeast-2 inactive
CCCCN1CNC(=S)N(Cc2ccccc2)C1	Pf growth 96h 9.3µM, SARS PLpro yeast-1 inconclusive | SARS PLpro yeast-2 inactive
C[C@@H]1O[C@@H](O[C@H]2C[C@@H](O)[C@]3(CO)[C@H]4[C@H](O)C[C@]5(C)[C@@H](C6COC(=O)C6)CC[C@]5(O)[C@@H]4CC[C@]3(O)C2)[C@H](O)[C@H](O)[C@H]1O (some centres undefined)	SARS PLpro yeast-1 inconclusive | SARS PLpro yeast-2 inactive
CCN(CC(=O)Nc1ccc2c(c1)OCCO2)C(=O)c1cc(=O)[nH]c2ccccc12	AmpC detergent inconclusive
CC(=O)Nc1ccc(NC(=O)C(C)OC(=O)c2c(NC(C)=O)sc(C)c2C)cc1 (centres undefined)	Pf growth 96h inconclusive, SARS PLpro yeast-1 inconclusive | SARS PLpro yeast-2 inactive
CC1CCCN(c2nc3c(c(=O)[nH]c(=O)n3C)n2CCCc2ccccc2)C1 (centres undefined)	Pf growth 96h inconclusive, SARS PLpro yeast-1 inconclusive, Pf growth 48h inconclusive, AmpC detergent inconclusive | SARS PLpro yeast-2 inactive
C[C@H](CO)N1C[C@H](C)[C@@H](CN(C)C(=O)Nc2ccccc2)Oc2c(NC(=O)NC3CCCCC3)cccc2C1=O	SARS PLpro yeast-1 inconclusive (no result: Pf growth 96h, Pf growth 48h, Sm TGR inh, AmpC detergent) | SARS PLpro yeast-2 inactive
CCOC(=O)/C(C#N)=C/c1c(OCC)n(CC)c2ccccc12	SARS PLpro yeast-1 12.6µM, Pf growth 48h inconclusive | SARS PLpro yeast-2 inactive
C(=C\c1ccccc1)/CNn1cnnc1	Pf growth 96h inconclusive, SARS PLpro yeast-1 inconclusive | SARS PLpro yeast-2 inactive
Cc1ccccc1OCC(O)CN1CCCCC1 (centres undefined)	none
COc1ccccc1NC(=S)NNC(=O)c1nn(C)c(C)c1Br	SARS PLpro yeast-1 15.8µM | SARS PLpro yeast-2 inactive
CC(C)(C)OC(=O)C[C@H]1C/C=C\C[C@@H](CC(=O)N[C@@H](CO)Cc2ccccc2)C(=O)NC[C@H](c2ccccc2)OC1=O	SARS PLpro yeast-1 3.55µM (no result: Pf growth 96h, Pf growth 48h, Sm TGR inh, AmpC detergent) | SARS PLpro yeast-2 inactive
CCCCNc1cc(C)nc(N2CCOCC2)n1	SARS PLpro yeast-1 inconclusive (no result: Pf growth 48h) | SARS PLpro yeast-2 inactive
COc1ccc(C(=O)N=c2c(C#N)cc3c(=O)n4cccc(C)c4nc3n2Cc2ccco2)cc1	Pf growth 96h inconclusive, Sm TGR inh inconclusive, AmpC detergent inconclusive (no result: Pf growth 48h)
Cc1cc(C)nc(N2CCCC(C(=O)NCCc3ccc(F)cc3)C2)n1 (centres undefined)	Pf growth 96h inconclusive, SARS PLpro yeast-1 inconclusive, AmpC detergent inconclusive | SARS PLpro yeast-2 active
CC(=O)Nc1ccc(NC(=O)C(C)OC(=O)CCSc2ccccc2Cl)cc1 (centres undefined)	none (no result: Pf growth 96h, Pf growth 48h, Sm TGR inh, AmpC detergent)
CCCC(=O)NC(c1ccccc1Cl)c1ccc2cccnc2c1O (centres undefined)	Pf growth 96h inconclusive, SARS PLpro yeast-1 2.2µM, Pf growth 48h inconclusive | SARS PLpro yeast-2 active
CCN(CC)CCNC(=O)Cn1ncc2c([nH]c3ccccc32)c1=O	none (no result: AmpC inh no detg, Pf growth 96h, SARS PLpro yeast-1, Pf growth 48h)
CCNC(=S)N/N=C(\C)c1ccc(Cl)s1	Pf growth 96h inconclusive, SARS PLpro yeast-1 inconclusive, Pf growth 48h inconclusive | SARS PLpro yeast-2 active
CCc1nnc(NC(=O)c2ccc(S(=O)(=O)N3CCCc4ccccc43)cc2)o1	SARS PLpro yeast-1 20µM, Pf growth 48h 7.38µM (no result: Pf growth 96h) | SARS PLpro yeast-2 inactive
NC(=NCCc1ccccc1)NS(=O)(=O)c1ccc(F)cc1	SARS PLpro yeast-1 inconclusive | SARS PLpro yeast-2 inactive
COc1cccc(NC(=O)Nc2nnc(Cc3ccccc3)s2)c1	Pf growth 96h inconclusive
COc1ccc(NC(=O)CN2CCc3ccccc3C2)c(OC)c1	Pf growth 96h inconclusive
COc1ccc(/C=N\NC(=O)c2cc(O)c(O)c(O)c2)cc1CN1CCN(c2ccc(F)cc2)CC1	Pf growth 96h inconclusive, SARS PLpro yeast-1 13µM, Pf growth 48h 4.7µM | SARS PLpro yeast-2 active
